From PubChem BioAssay AID504727 (Broad Institute, 2011)
Unmarked numbers belong to inactive results. Active and inactive are the calls of the source.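 Rule for the calls: active = fitted half-maximal concentration AC50 at or below ten times the highest valid tested dose, with signal falling as DNA is displaced (actives reach about 34 µM in these data); inconclusive = flat fit at moderate signal loss, or poor fit quality; inactive = the rest, including signal rising instead of falling.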

Experiment: acridine orange-DNA binding displacement – biochemical, fluorescence polarization, cherry-picked samples, set 2, artefact control for KSHV LANA DNA-binding inhibitor project, dose response (AID 504727);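 for activity change, negative = DNA displacement: 0% = median of neutral control wells and -100% = mitoxantrone positive control wells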
Settings: series mostly up to 35 µM; activity change, negative = DNA displacement: at the top concentration

In order of rising “activity change, negative = DNA displacement” value:
1. CCOC(=O)C1CCCN(C(=O)C2c3ccccc3Oc3ccccc32)C1 (stereo not drawn)  -14.3%
2. O=C(CN1C(=O)/C(=C/c2ccco2)SC1=S)Nc1ccc(O)c(C(=O)O)c1  -5.04%
3. COc1ccc(-c2cc(C(=O)N(C)CCc3ccc(OC)c(OC)c3)c3ccccc3n2)cc1  -3.19%
4. CCN(CC(=O)Nc1c(F)cccc1F)C(=O)CCCc1cccs1  -3.02%
5. CNC(=S)Nc1cccc(C(=O)OC)c1  -2.26%
6. COc1cccc(NC(=S)N2CCN(C(c3ccccc3)c3ccccc3)CC2)c1  -1.73%
7. COc1ccc(NC(=O)CO/N=C2/CCCc3nonc32)c(OC)c1  -0.363%
8. Cc1ccc(-c2nnc(-c3ccc(NC(=O)c4ccco4)cc3)o2)cc1  -0.353%
9. COC(=O)C1=COC(C)C2CN3CCc4c([nH]c5ccccc45)C3CC12 (stereo not drawn)  0.065%
10. O=C(O)C1(c2ccccc2)CCN(S(=O)(=O)c2ccc(Cl)s2)CC1  0.613%
11. CCN(C(=O)c1cccc(S(=O)(=O)N2CCc3ccccc32)c1)C1CCS(=O)(=O)C1 (stereo not drawn)  1.43%
12. COc1ccc(CNC(=O)C2CCC(CNC(=O)[C@@H]3Cc4ccccc4CN3)CC2)cc1 (stereo partly drawn)  2.09%
13. O=c1c2c(nc3cc(-c4ccc(F)cc4)[nH]n13)CCC2  2.38%
14. Cc1nnc(NC(=O)CN2C(=O)NC3(CCCC3)C2=O)s1  2.88%
15. O=C(CSc1nc2ccccc2[nH]1)Nc1cccc(S(=O)(=O)N2CCOCC2)c1  3.04%
16. CCOc1ccc(Nc2ccc(N)c(S(=O)(=O)O)c2)cc1  3.32%
17. CC(=O)N/C(=N\OCc1ccc(Br)cc1)c1nonc1NC(C)=O  3.71%
18. O=C(O)/C(=C\c1cccs1)Sc1nnc(-c2ccc(F)cc2)o1  3.86%
19. COC(=O)c1c(C)oc2ccc(N(C(C)=O)S(=O)(=O)c3ccccc3)cc12  4.4%
20. NC1=NC[C@@H](Cc2ccc(O)cc2)N1CCc1cc(C(F)(F)F)cc(C(F)(F)F)c1  4.46%
21. C=C(C)C(=O)Nc1cccc(C2=NOC3(C2)C[C@@H](C(N)=O)N(C(=O)C2(C)CC2)C3)c1 (stereo partly drawn)  4.47%
22. CC(=O)OCCCn1c(C)[n+](C)c2cc(Cl)c(Cl)cc21  4.62%
23. COc1ccc(C(=O)OCC(=O)NC2CC2)cc1S(=O)(=O)Nc1ccc(C)cc1  4.67%
24. CCN(Cc1ccccc1)S(=O)(=O)c1cc2[nH]c(=O)c(=O)[nH]c2cc1C  4.76%
25. CC(=O)O[C@@H]1[C@@H](OC(C)=O)[C@H](n2ccc3cc([N+](=O)[O-])ccc32)OC[C@@H]1OC(C)=O  5.05%
26. COc1ccc(N(CC(=O)NCc2ccc3c(c2)OCO3)C(=O)c2csnn2)cc1  5.2%
27. Fc1ccc(-c2cc(C(F)(F)F)nc(-n3cc(Cl)cn3)n2)cc1  5.26%
28. C/C(=N\NC(=O)CCc1c(C)n[nH]c1C)c1ccc([N+](=O)[O-])cc1  5.29%
29. COc1cccc(NC(=O)N(CCN(C)C)C(C)c2cccnc2)c1 (stereo not drawn)  5.51%
30. COc1ccc(NS(=O)(=O)c2ccc3c(c2)[C@H]2C=CC[C@H]2[C@@H](c2ccc(C(=O)O)cc2)N3)cc1  5.91%
31. COc1ccc(-c2n[nH]c(=S)n2-c2ccc(C)cc2)cc1  6.18%
32. Cc1ccc(C(=O)CCC(=O)Nc2ncccc2C)cc1  10.4%
33. CC(=O)N(C(C)=O)N1C(=O)c2cccc3c(N4CCOCC4)ccc(c23)C1=O  10.5%
34. NC(=S)N/N=C/c1ccc(-c2ccc([N+](=O)[O-])cc2)o1  16.8%

Work on `CCCCCn1nc(-c2ccccc2)c2nc3ccccc3nc21` yielded an AC50 greater than 35 µM.
With `CCN(CC)CCCC(C)n1c2nc(=O)[nH]c(=O)c-2nc2cc(Cl)ccc21` (stereo not drawn) the AC50 was 0.316 µM (active).
For `CN(C)CCNc1ccc2ncn3c4ccc(O)cc4c(=O)c1c23`, the AC50 was 8.68 µM (active).
With `Oc1ccc2ccc3cccc[n+]3c2c1` the AC50 was 1.42 µM (active).
